In the supplement of paper PMC3334620:
The full ranking holds about 33,000 sequences; the median of “E-score (-0.5 to 0.5)” is about -0.016, and the highest 2% start at about 0.3. Only a selection was taken, and the highest values are over-represented in it overall.

target: T1, Yer184c (UniProt P39961); assay: PBM E-score (8-mer binding enrichment) (E-score (-0.5 to 0.5)); higher = stronger / more preferred TF binding; details: protein concentration: 100 nM; construct: GST-full length
T1 sequence: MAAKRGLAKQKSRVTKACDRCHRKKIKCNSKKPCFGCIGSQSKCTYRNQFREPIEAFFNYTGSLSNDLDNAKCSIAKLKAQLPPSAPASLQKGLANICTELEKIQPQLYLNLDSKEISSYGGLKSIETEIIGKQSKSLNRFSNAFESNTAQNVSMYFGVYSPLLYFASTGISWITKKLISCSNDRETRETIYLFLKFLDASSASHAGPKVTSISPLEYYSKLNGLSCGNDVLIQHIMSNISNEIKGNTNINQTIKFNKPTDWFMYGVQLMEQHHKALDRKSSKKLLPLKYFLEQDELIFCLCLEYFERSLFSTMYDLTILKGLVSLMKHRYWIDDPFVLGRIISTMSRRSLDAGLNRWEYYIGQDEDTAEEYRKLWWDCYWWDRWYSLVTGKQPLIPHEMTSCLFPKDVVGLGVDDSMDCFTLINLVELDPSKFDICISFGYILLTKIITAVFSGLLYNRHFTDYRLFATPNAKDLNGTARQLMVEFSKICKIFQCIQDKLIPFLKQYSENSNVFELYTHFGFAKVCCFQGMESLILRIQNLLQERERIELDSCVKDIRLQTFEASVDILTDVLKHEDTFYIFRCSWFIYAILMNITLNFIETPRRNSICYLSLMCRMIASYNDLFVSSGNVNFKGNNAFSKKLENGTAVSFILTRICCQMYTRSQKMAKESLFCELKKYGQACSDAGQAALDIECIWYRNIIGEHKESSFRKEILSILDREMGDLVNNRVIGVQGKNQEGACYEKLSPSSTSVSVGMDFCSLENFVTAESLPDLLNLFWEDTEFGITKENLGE
Experimental: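 Universal 'all 10-mer' protein binding microarrays (Agilent AMADID 015681) probed with GST-tagged S. cerevisiae TFs (full-length or DBD) made by in vitro transcription/translation (PURExpress), about 100-200 nM. Bound TF was detected with fluorescent anti-GST. Each ungapped 8-mer (which stands for itself and its reverse complement) is scored by the PBM enrichment score (E-score), a modified Wilcoxon-Mann-Whitney statistic from -0.5 to +0.5, computed with the Universal PBM Analysis Suite. Scale: above 0.35 generally sequence-specific binding.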

| Sequence | PBM E-score |
| --- | --- |
| ACAAGAAG | 0.048 |
| GCCGGGAC | 0.263 |
| TGCCGTAA | 0.0109 |
| ACAACGGG | 0.00646 |
| ATAGATAT | 0.161 |
| CCACCGGA | 0.346 |
| ATATCCGC | 0.178 |
| CTTCGGCA | 0.333 |
| GTCACTTA | 0.122 |
| GTTGCCGA | 0.373 |
| AATAGCGG | 0.0178 |
| ACCGAATA | 0.173 |
| GCCGCGAA | -0.0654 |
| AAGGCTGC | -0.0369 |
| CGGTCCGA | 0.335 |
| CGGGGATC | 0.0365 |
| ATCCGCGC | 0.141 |
| TATTCGAA | -0.106 |
| CCGGATGC | 0.331 |
| AGGGCAAC | -0.00172 |
| CACCGAAG | 0.192 |
| AACGCAGT | -0.081 |
| CTGGATTC | 0.00297 |
| AGTTCCCG | 0.223 |
| CTGCCGTA | -0.00407 |
| CTTCGGTA | 0.235 |

| Sequence | PBM E-score |
| --- | --- |
| GAGAGGAC | -0.128 |
| AAGATTAT | 0.106 |
| CCGCCGTC | -0.00239 |
| GCCCAGTA | -0.14 |
| AGGAAATA | 0.249 |
| CCGAACGA | 0.245 |
| CCTTGCTC | -0.141 |
| CCGATTCG | 0.358 |
| AACCGGCC | 0.318 |
| TAACAATA | 0.158 |
| TCGGCACA | 0.307 |
| AATTTTAT | 0.379 |
| GCCCGGAC | 0.192 |
| ATCCGACC | 0.0769 |
| AGCGGTGC | -0.168 |
| GGTCCGAA | 0.303 |
| ATGAACAG | 0.17 |
| CAGAGGGG | -0.286 |
| AAATGCTT | 0.0617 |
| CTCTAAGC | 0.0215 |
| ACGGATCA | 0.248 |
| AGCCGGCT | 0.36 |
| ACGCAATA | 0.135 |
| GTGCCAAA | -0.00899 |
| ATATAACA | 0.309 |
| GCAGGACA | 0.11 |

| Sequence | PBM E-score |
| --- | --- |
| CCGCAAAC | 0.144 |
| AGTCCGAA | 0.343 |
| ATTCCCAC | -0.171 |
| CGATAAAA | 0.333 |
| GATCAATA | 0.164 |
| ACCGGAAC | 0.398 |
| AATTACCT | 0.0235 |
| AGAAGCTC | 0.0486 |
| CTCCAAGC | -0.181 |
| CACTTCTC | -0.119 |
| GACAGTAC | 0.135 |
| AGACTCTA | -0.124 |
| CTCCGAAG | 0.303 |
| CACGGAAG | 0.149 |
| GACTGGTA | 0.00991 |
| AGTCTAGG | -0.144 |
| AAATCGAT | 0.0714 |
| CCCGAAGA | 0.105 |
| ACAAGGTC | -0.234 |
| CATGCCGG | 0.366 |
| GATTAAAA | 0.296 |
| CCCGAAAC | 0.0699 |
| TAACCATA | -0.0927 |
| ACGAAAAG | 0.187 |
| ATAGGAGG | -0.285 |
| CAGTATAC | -0.0142 |

| Sequence | PBM E-score |
| --- | --- |
| AAGTCTCT | -0.246 |
| GATAATTA | 0.318 |
| CCCCCTTA | -0.348 |
| AATGGCCG | 0.0612 |
| CGGAACAG | 0.338 |
| AATTAAAA | 0.202 |
| ATAAAAAA | 0.289 |
| CCGGGCCC | 0.262 |
| CGGACCAC | 0.244 |
| AGCACTCG | -0.0898 |
| ACCTCTAA | 0.0296 |
| ACGGAAAG | 0.231 |
| CTCGGCAC | 0.31 |
| AGCCGTAG | 0.155 |
| AATTCCGA | 0.389 |
| CCCGGTAA | 0.221 |
| ACGGAATC | 0.301 |
| CTCGGATC | 0.241 |
| CTGGTGTA | -0.234 |
| ATCCGGGG | 0.262 |
| CCGAAAGG | 0.166 |
| CGGCTTCA | 0.345 |
| GGTCGGAA | 0.225 |
| CAAATTAA | 0.0386 |
